Bioassay records deposited in PubChem BioAssay by several laboratories.
Rows were chosen to be rich in hits. Some 2.6% of all compounds tested hit in one or more screens of this group.
EBV LMP1 NFkB: EBV LMP1-driven NF-kappaB luciferase reporter inhibitors, primary screen, cell-based, luminescence, single point; LMP1-induced NF-kappaB luciferase reporter cells; inhibition, % at 12.5 µM; 350,000 compounds, 0.69% hits; AID 504558, 2011; in the data active means inhibition above about 41%; inconclusive means no clear call, values can overlap the other calls;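 further: 0% = neutral control wells and 100% = reference inhibitor control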
TROY NFkB inh: inhibitors of TROY-driven NF-kB signaling, primary screen, Q293 LMP1-TROYcd cells, NF-kB luciferase, uHTS. Q293 LMP1-TROYcd NF-kB luciferase reporter, 4 h. inhibition, % at 10 µM. 360,000 compounds, 0.98% hits;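 active means compounds whose plate-normalised and pattern-corrected inhibition of the luciferase reporter signal at the single screening dose is 50% or more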
LGR2 antag: inhibitors of bursicon-induced LGR2 CRE-luciferase signal, primary screen, cell-based, HEK293, CRE-luciferase reporter, bursicon stimulation | Drosophila bursicon receptor LGR2 (rickets) | bursicon-stimulated, 4 h | inhibition, % at 9.99 µM | 380,000 compounds, 0.35% hits | AID 720647, 2013;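 active means drop in luminescence signal, shown as inhibition above about 50% in the replicate tests, limit read from the data, passing the limit was not always enough; inconclusive means probably only some replicates passing the limit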;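 further: agonist challenge used bursicon conditioned medium at about half maximal strength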
TWEAK Fn14 block: inhibitors of TWEAK-Fn14 signaling, primary screen, luciferase reporter cells, uHTS. TWEAK-stimulated Fn14 reporter cells, luciferase luminescence, 8 h. inhibition, % at 10 µM. 360,000 compounds, 2% hits; in the data active means inhibition above about 50%
HSP90 refold inh: HSP90 inhibitors, primary screen, cell lysate, luminescence. inhibition, % at 5.6 µM. AID 1789, 2009. Heat shock protein HSP 90 (rabbit reticulocyte lysate; luciferase refolding). 290,000 compounds, 0.91% hits. Rabbit reticulocyte lysate, luciferase refolding luminescence, 3 h;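 active means inhibition above the screen-wide mean plus 3 SD, computed separately per campaign, cut at about 16% in these data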;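 further: 0% = DMSO wells and 100% = 60 µM geldanamycin wells; inhibitors lower the luminescence because luciferase stays unfolded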
aDG glyco up: activators of alpha-DG glycosylation, primary screen, uHTS, Pro5-aDG cells, AlphaScreen; activation, % at 10 µM; alpha-DG glycosylation AlphaScreen (IIH6); 0% Pro5, 100% B10-LARGE cell signal; 360,000 compounds, 0.22% hits;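 active means activation of at least 8% versus controls, or a plate z-score of at least 8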;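 further: Pro5 are CHO cells carrying HIG-tagged alpha-DG that lacks glycosylation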
The depositor's hits bear a star; ? = inconclusive; . = no result given.

SMILES	EBV LMP1 NFkB	TROY NFkB inh	LGR2 antag	TWEAK Fn14 block	HSP90 refold inh	aDG glyco up
C[C@H]1CCCCO[C@H](CN(C)C(=O)Nc2ccc(C(F)(F)F)cc2)[C@@H](C)CN([C@@H](C)CO)C(=O)c2cc(NC(=O)NC3CCCCC3)ccc2O1	.	.	12	.	.	.
COc1cccc2[nH]c3c(N4CCCCC4)ncnc3c12	-3	-25	.	-53	-2	0
CCN(CC)CCN1C(=O)C(=O)/C(=C(/O)c2cnn(-c3ccccc3)c2C)C1c1ccc(C)o1 (stereo not drawn)	-18	0	.	0	7	0
CCOc1ccc(NC(=O)NNC(=O)c2cc3ccccc3cc2O)cc1	4	52*	-1	55*	-1	0
Cc1ccc(-c2onc3ccc(Br)cc23)cc1	-1	-35	-13	15	4	0
O=C(NC1CCCCC1)[C@H]1[C@H](CO)[C@H]2Cn3c(cccc3=O)[C@@H]1N2CC1CCCCC1	.	.	-12	.	.	.
C[C@@H]1CN([C@H](C)CO)S(=O)(=O)c2ccc(-c3cccnc3)cc2O[C@H]1CN(C)CC1CCOCC1	.	.	15	.	.	.
COc1ccc2c3c(n(C)c2c1)[C@@H](CO)N(C(=O)Nc1ccc(F)cc1)CC31CCN(C(=O)c2ccccc2F)CC1	.	.	28	.	.	.
COc1cccc(-c2cnc3c(c2)C(=O)N([C@@H](C)CO)C[C@@H](C)[C@H](CN(C)CC2CCCC2)O3)c1	.	.	-17	.	.	.
COc1ccc2c3c([nH]c2c1)[C@H](CO)N(C(=O)C1CCC1)CC31CN(C)C1	.	.	0	.	.	.
CCCC#Cc1ccc2c(c1)O[C@H](CN(C)C(=O)c1ccccc1)[C@@H](C)CN([C@H](C)CO)S2(=O)=O	.	.	-7	.	.	.
Fc1ccc2[nH]c3c(N4CCN(c5ccccc5)CC4)ncnc3c2c1	50*	76*	.	102*	-3	3
COC(=O)c1c(C)n(-c2ccc(OC)cc2)c2ccc(O)cc12	16	39	.	52*	-4	0
c1nc(NCc2ccc3c(c2)OCO3)c2cc(-c3ccoc3)ccc2n1	49*	27	?	83*	.	1
COc1ccc(C(=O)Nc2cc(C(C)=O)c(/C=C/N(C)C)oc2=O)cc1	-2	48	.	-13	-3	0
Fc1cccc(C2NN=C(c3ccccc3)S2)c1 (stereo not drawn)	5	5	34	37	8	0
CC(=O)N(C)C1=C(N2CCOCC2)C(=O)c2ccccc2C1=O	30	32	.	74*	4	5.5*
CCc1cc2c(COC(=O)c3cc(S(=O)(=O)N4CCOCC4)ccc3F)cc(=O)oc2cc1O	4	45	59*	9	.	0
CCc1ccc(NC(=S)/N=C(\N)Nc2nc(C)c3cc(CC)ccc3n2)cc1	11	41	-18	57*	1	1
CC(=O)OC1CCC2(C)C(CCC3C4CC=C(C(C)=O)C4(C)OC(=O)CC32)C1 (stereo not drawn)	79*	43	107*	102*	.	0
COc1cc(SC)ccc1C(=O)Nc1nccs1	2	31	36	63*	16	0
c1cc2[nH]snc2c2nc(C3CC3)nc12	27	40	.	62*	3	0
COC1(OC)C(/C=C/c2ccc(Cl)cc2)C(C#N)(C#N)C1(OC)OC (stereo not drawn)	-14	13	.	77*	6	1
C[C@@H]1CCCCO[C@@H](CN(C)C(=O)c2ccccc2)[C@H](C)CN([C@H](C)CO)C(=O)c2cc(NC(=O)c3ccccc3)ccc2O1	.	.	0	.	.	.
COc1cccc(C(=O)Nc2ccc3c(c2)C(=O)N(C)C[C@H](OC)[C@@H](C)CN(C(C)=O)[C@H](C)CO3)c1	.	.	-2	.	.	.
Cc1csc(SCC(=O)c2c(N)n(CC(C)C)c(=O)n(C)c2=O)n1	10	21	-5	52*	3	1
